From the supplement of paper PMC11732987, “Enantioselective OTUD7B fragment discovery through chemoproteomics screening and high-throughput optimisation” (Communications Chemistry, 2025)

Legend:
Assay in all cases: log2 ratio of Biotin-Ahx-Ub-VS probe labelling (fragment/DMSO); higher = less target engagement (more negative = stronger competition), active = hit call of the paper (q ≤ 0.05, log2 ratio ≤ -1)
Conditions in all cases: compound concentration: 200 uM; treatment time: 3 h
USP34 = USP34 (UniProt Q70CQ2)
Summary of the method: (§1)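 HEK293T lysate (495 µg per sample, in Tris/CHAPS/IGEPAL buffer with protease inhibitors) was exposed in triplicate for 3 h to fragment at 200 µM or to vehicle, then to Biotin-Ahx-Ub-VS at 0.5 µM final for 1 h. Labelled DUBs were enriched on NeutrAvidin, digested with LysC and trypsin, and analysed by diaPASEF LC-MS/MS. Spectronaut label-free quantities were normalised to the global median, and values are average log2 ratios of fragment over vehicle from an unpaired t-test. Only proteins with ≥2 unique peptides were used.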

USP36 = target: T1, USP36 (UniProt Q9P275)
T1 sequence (whole entry): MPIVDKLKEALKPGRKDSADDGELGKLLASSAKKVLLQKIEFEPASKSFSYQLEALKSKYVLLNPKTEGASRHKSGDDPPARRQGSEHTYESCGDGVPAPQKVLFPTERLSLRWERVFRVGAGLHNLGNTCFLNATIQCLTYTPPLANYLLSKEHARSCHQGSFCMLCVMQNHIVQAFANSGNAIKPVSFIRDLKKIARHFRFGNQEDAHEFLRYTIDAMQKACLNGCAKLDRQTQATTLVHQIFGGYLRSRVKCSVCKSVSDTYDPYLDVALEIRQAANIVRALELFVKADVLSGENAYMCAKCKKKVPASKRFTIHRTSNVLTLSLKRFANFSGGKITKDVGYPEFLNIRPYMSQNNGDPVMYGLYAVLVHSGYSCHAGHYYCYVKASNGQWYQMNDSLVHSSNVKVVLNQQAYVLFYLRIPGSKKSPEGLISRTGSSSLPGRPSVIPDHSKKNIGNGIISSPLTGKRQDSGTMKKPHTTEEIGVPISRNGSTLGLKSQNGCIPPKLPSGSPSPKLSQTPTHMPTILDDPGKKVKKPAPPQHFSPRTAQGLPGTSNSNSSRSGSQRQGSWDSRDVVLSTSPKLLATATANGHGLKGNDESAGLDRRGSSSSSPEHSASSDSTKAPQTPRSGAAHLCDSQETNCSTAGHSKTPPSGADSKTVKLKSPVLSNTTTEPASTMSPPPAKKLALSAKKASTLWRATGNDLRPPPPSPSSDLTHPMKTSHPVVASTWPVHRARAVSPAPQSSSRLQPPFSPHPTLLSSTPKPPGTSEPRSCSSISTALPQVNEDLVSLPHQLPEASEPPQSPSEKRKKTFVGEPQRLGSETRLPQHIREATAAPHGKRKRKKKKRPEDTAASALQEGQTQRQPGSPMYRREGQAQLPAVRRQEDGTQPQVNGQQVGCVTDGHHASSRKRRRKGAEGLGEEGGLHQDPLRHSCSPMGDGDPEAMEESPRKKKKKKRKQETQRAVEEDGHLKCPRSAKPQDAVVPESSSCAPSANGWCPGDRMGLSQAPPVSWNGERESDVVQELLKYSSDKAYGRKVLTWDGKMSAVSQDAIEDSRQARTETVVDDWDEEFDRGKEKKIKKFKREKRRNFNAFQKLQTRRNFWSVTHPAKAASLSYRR
Summary of the method: as §1

USP38 = target: T2, USP38 (UniProt Q8NB14)
T2 sequence (whole entry): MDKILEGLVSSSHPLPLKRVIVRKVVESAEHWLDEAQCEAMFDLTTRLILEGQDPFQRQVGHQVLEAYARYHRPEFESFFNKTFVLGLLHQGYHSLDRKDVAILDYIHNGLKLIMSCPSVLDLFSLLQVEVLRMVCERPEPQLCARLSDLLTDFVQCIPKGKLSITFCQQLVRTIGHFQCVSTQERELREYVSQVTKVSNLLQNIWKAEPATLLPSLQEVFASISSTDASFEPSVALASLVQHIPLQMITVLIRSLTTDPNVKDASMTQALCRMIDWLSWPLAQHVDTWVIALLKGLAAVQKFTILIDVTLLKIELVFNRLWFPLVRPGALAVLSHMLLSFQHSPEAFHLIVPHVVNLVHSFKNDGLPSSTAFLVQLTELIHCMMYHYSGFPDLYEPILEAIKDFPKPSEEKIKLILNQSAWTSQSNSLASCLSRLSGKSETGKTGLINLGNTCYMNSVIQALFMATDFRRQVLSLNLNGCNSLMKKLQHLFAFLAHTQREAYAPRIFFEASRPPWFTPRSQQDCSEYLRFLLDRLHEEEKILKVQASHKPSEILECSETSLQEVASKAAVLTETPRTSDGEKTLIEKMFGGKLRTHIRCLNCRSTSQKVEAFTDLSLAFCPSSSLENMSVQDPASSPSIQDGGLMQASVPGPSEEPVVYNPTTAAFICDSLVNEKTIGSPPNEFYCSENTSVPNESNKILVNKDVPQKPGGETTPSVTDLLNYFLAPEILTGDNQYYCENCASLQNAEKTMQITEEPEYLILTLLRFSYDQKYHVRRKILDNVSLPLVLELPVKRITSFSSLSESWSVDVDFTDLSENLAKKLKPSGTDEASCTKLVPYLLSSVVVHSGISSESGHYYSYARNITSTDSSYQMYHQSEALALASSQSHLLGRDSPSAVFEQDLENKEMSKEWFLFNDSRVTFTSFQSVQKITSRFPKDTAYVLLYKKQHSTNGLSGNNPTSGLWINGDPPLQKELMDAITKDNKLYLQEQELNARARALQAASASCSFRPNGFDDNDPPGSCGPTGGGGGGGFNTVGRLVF
Summary of the method: as §1

USP39 = target: T3, USP39 (UniProt Q53GS9)
T3 sequence (whole entry): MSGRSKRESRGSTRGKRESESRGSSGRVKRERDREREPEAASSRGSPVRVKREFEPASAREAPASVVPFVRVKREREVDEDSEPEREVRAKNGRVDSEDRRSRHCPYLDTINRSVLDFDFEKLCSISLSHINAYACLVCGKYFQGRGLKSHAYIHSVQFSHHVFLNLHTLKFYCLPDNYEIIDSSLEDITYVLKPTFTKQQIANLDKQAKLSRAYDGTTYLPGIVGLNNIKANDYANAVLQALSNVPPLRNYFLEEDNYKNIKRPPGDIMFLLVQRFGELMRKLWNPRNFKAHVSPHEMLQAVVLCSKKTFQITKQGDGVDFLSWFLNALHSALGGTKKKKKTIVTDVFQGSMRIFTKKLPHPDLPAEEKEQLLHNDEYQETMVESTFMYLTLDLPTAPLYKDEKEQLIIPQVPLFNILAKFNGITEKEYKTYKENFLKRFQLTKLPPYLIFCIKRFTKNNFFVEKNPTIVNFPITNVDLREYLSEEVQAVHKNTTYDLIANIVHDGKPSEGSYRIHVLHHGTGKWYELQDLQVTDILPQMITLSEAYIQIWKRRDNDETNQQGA
Summary of the method: as §1

USP4 = target: T4, USP4 (UniProt Q13107)
T4 sequence (whole entry): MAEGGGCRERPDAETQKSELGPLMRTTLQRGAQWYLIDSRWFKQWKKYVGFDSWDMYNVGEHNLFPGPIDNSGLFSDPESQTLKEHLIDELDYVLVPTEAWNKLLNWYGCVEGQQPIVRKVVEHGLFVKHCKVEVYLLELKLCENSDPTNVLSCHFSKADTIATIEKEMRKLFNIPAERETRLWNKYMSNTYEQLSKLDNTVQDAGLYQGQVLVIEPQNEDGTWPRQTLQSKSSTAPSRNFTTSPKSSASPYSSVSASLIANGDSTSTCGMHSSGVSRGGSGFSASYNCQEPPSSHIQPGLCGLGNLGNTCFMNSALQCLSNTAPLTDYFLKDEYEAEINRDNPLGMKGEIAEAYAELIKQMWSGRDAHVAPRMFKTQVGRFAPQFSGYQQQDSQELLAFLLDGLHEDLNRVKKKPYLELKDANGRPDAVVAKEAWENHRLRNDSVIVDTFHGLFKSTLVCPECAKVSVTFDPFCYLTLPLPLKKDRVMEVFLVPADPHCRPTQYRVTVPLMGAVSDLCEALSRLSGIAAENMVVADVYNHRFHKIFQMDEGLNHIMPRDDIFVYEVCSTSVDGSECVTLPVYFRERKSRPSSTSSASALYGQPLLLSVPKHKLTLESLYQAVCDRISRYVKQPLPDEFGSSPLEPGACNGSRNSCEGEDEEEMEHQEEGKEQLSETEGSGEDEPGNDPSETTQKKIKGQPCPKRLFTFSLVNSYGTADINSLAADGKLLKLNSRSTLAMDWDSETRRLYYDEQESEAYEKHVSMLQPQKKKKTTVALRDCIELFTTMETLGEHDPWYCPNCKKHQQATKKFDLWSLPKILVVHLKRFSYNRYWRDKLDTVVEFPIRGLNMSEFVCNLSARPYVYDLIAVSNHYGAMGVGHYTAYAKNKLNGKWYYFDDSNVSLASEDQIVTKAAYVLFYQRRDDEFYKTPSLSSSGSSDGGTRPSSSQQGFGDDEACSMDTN
Summary of the method: as §1

Measured: log2 ratio of Biotin-Ahx-Ub-VS probe labelling

Chain of USP34 (Q70CQ2 whole entry, the tested form may be a part): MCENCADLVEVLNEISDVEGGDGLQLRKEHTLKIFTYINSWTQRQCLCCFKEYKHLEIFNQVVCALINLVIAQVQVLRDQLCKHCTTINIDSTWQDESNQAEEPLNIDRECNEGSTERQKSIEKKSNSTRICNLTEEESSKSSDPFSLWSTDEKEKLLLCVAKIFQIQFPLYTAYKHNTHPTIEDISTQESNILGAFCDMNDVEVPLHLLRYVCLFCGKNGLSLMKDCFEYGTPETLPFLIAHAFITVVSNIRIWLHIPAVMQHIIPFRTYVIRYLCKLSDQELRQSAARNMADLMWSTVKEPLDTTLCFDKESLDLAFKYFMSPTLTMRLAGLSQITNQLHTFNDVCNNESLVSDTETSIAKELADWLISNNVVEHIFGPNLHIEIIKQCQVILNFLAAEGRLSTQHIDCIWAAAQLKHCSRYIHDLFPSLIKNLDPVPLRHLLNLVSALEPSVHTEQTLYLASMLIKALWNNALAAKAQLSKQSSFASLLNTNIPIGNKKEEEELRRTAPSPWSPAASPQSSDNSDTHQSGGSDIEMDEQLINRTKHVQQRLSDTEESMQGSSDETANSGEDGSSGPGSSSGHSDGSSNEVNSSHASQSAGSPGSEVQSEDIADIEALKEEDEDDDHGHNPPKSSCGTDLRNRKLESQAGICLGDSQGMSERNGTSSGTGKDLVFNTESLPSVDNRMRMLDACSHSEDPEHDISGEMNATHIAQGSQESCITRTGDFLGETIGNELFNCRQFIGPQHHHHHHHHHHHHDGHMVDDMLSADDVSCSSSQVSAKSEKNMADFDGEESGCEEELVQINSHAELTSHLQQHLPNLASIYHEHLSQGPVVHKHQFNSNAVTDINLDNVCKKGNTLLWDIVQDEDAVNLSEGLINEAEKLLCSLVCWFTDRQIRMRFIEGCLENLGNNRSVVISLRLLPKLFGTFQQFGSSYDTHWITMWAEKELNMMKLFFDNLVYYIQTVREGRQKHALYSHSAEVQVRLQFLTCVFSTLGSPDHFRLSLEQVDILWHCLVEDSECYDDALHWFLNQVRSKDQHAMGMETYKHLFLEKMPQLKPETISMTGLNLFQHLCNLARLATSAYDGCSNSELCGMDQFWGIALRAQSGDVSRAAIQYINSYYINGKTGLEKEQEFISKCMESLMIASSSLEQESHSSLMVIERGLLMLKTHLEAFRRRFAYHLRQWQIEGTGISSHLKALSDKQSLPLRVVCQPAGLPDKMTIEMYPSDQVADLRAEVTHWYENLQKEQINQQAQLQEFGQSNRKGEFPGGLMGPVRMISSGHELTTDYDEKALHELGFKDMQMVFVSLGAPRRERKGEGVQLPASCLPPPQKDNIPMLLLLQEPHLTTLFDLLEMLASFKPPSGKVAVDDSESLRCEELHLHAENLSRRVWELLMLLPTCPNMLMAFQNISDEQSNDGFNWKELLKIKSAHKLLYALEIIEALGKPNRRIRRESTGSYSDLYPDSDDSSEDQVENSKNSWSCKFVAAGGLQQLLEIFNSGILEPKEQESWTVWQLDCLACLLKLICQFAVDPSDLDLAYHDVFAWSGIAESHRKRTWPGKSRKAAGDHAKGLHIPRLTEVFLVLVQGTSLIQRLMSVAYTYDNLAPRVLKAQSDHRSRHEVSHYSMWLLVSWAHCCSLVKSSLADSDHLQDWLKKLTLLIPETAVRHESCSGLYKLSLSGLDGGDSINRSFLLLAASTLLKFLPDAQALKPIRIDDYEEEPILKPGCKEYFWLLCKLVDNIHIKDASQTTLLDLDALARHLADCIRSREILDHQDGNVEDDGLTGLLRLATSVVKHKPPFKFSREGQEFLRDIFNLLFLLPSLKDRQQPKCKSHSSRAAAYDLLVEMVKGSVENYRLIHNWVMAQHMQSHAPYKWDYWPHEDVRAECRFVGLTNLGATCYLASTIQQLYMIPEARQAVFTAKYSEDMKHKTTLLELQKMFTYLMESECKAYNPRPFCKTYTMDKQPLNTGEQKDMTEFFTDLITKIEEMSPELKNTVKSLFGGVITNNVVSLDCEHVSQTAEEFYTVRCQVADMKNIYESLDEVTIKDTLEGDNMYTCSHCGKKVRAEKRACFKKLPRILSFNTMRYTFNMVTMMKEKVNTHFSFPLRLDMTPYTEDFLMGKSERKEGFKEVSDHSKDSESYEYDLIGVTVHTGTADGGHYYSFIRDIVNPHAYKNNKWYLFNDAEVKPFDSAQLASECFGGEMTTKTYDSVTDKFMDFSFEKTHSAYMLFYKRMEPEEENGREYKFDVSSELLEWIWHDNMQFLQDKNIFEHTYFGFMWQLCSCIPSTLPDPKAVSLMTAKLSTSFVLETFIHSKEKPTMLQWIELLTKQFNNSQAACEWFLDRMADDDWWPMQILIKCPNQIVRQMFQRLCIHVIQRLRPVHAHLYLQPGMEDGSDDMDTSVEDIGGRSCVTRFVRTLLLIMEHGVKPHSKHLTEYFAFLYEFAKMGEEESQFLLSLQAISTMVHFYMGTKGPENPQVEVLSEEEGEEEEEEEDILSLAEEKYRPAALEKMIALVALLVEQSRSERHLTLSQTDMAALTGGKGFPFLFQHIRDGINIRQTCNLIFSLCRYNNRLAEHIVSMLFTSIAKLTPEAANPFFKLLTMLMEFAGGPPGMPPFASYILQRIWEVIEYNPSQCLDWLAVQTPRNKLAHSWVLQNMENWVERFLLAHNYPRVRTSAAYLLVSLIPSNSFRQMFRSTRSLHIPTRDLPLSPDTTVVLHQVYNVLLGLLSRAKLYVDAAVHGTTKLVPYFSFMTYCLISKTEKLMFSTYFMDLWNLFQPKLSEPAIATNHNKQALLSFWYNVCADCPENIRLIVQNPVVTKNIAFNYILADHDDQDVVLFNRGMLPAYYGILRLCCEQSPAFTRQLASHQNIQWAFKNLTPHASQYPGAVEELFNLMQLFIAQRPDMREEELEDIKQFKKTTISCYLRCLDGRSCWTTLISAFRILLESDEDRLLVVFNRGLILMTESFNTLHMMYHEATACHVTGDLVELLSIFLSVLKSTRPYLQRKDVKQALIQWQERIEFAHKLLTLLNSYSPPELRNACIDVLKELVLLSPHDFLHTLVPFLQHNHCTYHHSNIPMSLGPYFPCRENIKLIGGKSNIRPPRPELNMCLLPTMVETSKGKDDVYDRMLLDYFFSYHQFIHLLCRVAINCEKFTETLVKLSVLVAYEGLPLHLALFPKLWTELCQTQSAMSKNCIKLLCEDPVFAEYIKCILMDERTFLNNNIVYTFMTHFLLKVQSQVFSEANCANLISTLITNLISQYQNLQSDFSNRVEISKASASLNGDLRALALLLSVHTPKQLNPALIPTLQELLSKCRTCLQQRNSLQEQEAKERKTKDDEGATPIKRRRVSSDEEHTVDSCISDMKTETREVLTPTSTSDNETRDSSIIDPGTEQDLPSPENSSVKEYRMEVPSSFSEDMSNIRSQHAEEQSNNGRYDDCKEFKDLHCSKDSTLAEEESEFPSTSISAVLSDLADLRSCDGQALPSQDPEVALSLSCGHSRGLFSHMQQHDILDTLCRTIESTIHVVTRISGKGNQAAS

Cc1cccc(C)c1NC(=O)CCl
inactive: USP34 -0.0998 | USP36 -0.33 | USP38 -0.0307 | USP39 0.204 | USP4 -0.132
